# Laboratory results from article PMC7862700, “An all-to-all approach to the identification of sequence-specific readers for epigenetic DNA modifications on cytosine”.
# Columns and labels:
# Assay in all cases: DAPPL (digital affinity profiling via proximity ligation, sequencing); 10 mM Tris-HCl pH 7.5, 50 mM NaCl, 1 mM DTT, 4% glycerol, room temperature, 30 min; GST-TFs on glutathione beads, 16-mer random dsDNA library, 0.1% formaldehyde crosslink after washing; high values mean tight binding
# Conditions in all cases: protein: recombinant; tags: N-terminal GST; dsDNA, one strand shown
# ELK1 = molecular target: T1, ELK1 (Homo sapiens, UniProt P19419 1-428)
# T1 sequence: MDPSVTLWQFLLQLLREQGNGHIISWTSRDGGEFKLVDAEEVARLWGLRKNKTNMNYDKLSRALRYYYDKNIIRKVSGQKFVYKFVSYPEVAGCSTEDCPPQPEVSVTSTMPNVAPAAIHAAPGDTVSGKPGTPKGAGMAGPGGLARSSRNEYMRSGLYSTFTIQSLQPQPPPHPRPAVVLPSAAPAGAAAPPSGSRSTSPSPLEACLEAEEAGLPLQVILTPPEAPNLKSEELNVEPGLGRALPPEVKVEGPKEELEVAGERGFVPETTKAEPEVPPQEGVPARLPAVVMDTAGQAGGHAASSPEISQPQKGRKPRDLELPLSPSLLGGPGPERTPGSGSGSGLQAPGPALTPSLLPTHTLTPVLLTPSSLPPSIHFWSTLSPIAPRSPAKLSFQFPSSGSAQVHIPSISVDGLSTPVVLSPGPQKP
# Outline: (§1)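 Sequencing on an Illumina NextSeq500 followed washing, crosslinking with 0.1% formaldehyde, proximity ligation (BsaI/T4 ligase, 1 h, 37 °C) and PCR amplification of pools that had been incubated for 30 min at room temperature with 200 nmole of a random double-stranded 16-mer DNA library in Tris/NaCl/DTT/glycerol buffer. Each pool held DNA-barcoded human transcription factors, expressed in yeast as GST fusions and captured on glutathione beads, plus a tag-only sample. Binding signal is a hexamer's read frequency for a factor divided by its frequency in the tag-only sample.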
# GABPA = molecular target: T2, GABPA (Homo sapiens, UniProt Q06546 1-454)
# T2 sequence: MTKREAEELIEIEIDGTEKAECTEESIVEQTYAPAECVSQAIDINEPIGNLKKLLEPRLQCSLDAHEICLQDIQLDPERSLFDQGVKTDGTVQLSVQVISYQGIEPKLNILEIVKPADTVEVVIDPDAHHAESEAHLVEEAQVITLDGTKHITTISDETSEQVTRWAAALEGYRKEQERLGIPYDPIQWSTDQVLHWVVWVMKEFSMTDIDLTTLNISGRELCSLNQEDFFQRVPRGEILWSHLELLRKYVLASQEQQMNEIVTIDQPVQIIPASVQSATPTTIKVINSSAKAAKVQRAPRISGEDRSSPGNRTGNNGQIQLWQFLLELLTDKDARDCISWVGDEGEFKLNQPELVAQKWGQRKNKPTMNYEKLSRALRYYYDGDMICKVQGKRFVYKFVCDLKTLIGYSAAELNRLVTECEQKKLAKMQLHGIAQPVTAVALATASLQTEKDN
# Outline: as §1
# ERG = molecular target: T3, ERG (Homo sapiens, UniProt P11308 1-479)
# T3 sequence: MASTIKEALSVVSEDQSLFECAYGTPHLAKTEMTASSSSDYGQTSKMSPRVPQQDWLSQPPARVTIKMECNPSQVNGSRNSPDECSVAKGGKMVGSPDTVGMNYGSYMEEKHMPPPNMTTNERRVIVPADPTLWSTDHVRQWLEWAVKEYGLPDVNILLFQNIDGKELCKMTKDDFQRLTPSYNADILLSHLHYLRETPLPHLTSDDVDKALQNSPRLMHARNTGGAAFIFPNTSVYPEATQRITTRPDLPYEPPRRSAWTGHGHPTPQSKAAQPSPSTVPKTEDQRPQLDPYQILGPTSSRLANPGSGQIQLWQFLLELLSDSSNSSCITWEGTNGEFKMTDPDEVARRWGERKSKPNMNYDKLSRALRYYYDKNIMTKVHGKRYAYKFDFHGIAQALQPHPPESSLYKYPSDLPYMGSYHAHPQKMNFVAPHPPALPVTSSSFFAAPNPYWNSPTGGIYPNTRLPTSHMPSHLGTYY
# Outline: as §1
# ELF1 = ELF1 (Homo sapiens, UniProt P32519 1-619)
# Outline: as §1
# EHF = molecular target: T4, EHF (Homo sapiens, UniProt Q9NZC4 1-300)
# T4 sequence: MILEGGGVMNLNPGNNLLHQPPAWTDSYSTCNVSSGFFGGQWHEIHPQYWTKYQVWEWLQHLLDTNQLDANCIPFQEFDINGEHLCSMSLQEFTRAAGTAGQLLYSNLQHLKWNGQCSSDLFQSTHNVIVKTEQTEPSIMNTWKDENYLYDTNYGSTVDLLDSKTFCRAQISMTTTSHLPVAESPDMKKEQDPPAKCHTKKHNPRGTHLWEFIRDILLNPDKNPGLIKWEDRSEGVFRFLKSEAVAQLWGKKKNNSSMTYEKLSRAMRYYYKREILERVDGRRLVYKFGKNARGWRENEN
# Outline: as §1
# SPIB = SPIB (Homo sapiens, UniProt Q01892 1-262)
# Outline: as §1
# FEV = molecular target: T5, FEV (Homo sapiens, UniProt Q99581 1-238)
# T5 sequence: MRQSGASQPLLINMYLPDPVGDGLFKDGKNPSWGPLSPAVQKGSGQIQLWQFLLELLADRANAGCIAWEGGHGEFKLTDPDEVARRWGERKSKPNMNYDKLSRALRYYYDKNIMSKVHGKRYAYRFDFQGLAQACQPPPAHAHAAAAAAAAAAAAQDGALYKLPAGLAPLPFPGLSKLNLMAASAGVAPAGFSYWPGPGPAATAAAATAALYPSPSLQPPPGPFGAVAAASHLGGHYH
# Outline: as §1
# ETV5 = ETV5 (Homo sapiens, UniProt P41161 1-510)
# Outline: as §1
# ELF4 = ELF4 (Homo sapiens, UniProt Q99607 1-663)
# Outline: as §1
# ETV2 = molecular target: T6, ETV2 (Homo sapiens, UniProt O00321 1-342)
# T6 sequence: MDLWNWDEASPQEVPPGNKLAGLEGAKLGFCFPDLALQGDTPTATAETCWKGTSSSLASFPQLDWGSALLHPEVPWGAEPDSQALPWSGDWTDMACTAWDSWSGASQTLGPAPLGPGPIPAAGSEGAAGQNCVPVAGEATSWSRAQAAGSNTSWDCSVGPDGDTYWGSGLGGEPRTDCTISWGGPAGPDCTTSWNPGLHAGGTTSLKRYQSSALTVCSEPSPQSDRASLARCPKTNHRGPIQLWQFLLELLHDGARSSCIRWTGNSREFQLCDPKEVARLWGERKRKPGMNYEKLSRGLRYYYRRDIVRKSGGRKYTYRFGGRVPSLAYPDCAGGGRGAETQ
# Outline: as §1
# ELF3 = molecular target: T7, ELF3 (Homo sapiens, UniProt P78545 1-371)
# T7 sequence: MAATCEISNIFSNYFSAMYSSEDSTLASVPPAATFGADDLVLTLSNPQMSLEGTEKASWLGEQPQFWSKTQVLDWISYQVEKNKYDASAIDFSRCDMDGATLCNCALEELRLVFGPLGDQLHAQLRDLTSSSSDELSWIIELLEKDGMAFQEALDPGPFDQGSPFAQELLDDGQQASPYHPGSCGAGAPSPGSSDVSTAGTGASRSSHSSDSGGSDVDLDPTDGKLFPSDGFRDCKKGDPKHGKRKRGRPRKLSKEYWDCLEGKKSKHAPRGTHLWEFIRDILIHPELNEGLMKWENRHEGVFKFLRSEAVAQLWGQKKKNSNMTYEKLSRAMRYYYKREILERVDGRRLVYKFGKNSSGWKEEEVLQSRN
# Outline: as §1
# ETV1 = ETV1 (Homo sapiens, UniProt P50549 1-477)
# Outline: as §1
# ERF = molecular target: T8, ERF (Homo sapiens, UniProt P50548 1-548)
# T8 sequence: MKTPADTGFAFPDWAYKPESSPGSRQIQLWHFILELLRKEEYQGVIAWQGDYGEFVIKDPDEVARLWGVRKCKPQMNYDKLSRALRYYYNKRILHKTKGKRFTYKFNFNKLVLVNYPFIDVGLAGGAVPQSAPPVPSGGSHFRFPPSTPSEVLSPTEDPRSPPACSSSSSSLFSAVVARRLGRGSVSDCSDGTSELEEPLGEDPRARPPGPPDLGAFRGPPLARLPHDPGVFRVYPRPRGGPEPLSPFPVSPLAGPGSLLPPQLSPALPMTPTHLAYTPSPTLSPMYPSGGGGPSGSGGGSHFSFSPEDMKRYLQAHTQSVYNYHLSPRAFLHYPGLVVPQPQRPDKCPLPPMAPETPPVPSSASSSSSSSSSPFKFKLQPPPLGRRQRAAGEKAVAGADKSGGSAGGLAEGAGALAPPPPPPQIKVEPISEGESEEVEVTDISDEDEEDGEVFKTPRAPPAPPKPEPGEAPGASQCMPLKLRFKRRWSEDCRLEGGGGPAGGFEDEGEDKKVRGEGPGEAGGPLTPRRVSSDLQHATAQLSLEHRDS
# Outline: as §1
# ETV3L = molecular target: T9, ETV3L (Homo sapiens, UniProt Q6ZN32 1-361)
# T9 sequence: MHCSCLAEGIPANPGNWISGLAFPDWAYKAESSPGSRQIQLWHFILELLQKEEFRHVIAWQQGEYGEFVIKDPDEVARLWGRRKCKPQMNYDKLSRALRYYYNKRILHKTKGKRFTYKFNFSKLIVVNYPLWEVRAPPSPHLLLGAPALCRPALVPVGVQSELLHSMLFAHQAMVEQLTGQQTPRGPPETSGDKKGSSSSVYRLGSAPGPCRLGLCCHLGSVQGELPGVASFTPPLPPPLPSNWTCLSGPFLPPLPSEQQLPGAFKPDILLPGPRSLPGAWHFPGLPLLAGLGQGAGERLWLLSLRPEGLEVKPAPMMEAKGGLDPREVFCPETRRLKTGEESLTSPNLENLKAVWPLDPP
# Outline: as §1
# ETS2 = molecular target: T10, ETS2 (Homo sapiens, UniProt P15036 1-469)
# T10 sequence: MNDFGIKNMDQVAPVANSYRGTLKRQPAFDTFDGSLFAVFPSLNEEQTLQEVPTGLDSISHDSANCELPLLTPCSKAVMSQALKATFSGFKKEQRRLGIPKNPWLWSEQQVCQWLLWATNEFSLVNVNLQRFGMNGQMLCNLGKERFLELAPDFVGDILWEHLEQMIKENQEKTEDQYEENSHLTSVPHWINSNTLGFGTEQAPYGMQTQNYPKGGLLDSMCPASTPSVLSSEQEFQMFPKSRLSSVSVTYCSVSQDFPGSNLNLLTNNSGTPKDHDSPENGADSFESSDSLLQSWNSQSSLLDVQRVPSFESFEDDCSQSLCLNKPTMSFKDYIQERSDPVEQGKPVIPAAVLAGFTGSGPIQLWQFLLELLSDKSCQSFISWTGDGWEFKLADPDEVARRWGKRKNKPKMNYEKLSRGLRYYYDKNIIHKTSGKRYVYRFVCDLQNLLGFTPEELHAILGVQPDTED
# Outline: as §1
# SPDEF = molecular target: T11, SPDEF (Homo sapiens, UniProt O95238 1-335)
# T11 sequence: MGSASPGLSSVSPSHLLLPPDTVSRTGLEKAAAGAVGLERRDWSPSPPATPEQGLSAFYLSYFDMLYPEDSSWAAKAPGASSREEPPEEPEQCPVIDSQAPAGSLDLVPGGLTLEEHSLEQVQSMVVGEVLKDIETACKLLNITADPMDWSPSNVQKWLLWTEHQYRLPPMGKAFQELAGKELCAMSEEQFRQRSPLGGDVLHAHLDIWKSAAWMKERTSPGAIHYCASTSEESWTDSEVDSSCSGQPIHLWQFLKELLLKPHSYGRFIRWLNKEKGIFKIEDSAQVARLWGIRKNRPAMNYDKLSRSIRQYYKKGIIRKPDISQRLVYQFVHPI
# Outline: as §1
# ETV7 = molecular target: T12, ETV7 (Homo sapiens, UniProt Q9Y603 1-341)
# T12 sequence: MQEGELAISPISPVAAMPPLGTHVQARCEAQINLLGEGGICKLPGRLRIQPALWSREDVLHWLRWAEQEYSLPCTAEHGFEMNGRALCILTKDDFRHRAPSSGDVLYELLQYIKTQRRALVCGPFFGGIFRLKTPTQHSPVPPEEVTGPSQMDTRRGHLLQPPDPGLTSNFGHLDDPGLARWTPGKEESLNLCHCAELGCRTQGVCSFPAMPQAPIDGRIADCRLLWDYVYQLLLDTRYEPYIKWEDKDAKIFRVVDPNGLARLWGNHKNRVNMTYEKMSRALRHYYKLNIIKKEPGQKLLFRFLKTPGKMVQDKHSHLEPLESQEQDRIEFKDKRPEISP
# Outline: as §1
# ETV3 = molecular target: T13, ETV3 (Homo sapiens, UniProt P41162-2 1-143)
# T13 sequence: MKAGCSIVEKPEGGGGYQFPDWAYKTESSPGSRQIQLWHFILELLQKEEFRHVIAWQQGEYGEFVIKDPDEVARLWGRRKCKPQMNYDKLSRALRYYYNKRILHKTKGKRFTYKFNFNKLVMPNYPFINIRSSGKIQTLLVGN
# Outline: as §1
# ETV6 = ETV6 (Homo sapiens, UniProt P41212 1-452)
# Outline: as §1
# Chain of ETV1 (P50549 whole entry): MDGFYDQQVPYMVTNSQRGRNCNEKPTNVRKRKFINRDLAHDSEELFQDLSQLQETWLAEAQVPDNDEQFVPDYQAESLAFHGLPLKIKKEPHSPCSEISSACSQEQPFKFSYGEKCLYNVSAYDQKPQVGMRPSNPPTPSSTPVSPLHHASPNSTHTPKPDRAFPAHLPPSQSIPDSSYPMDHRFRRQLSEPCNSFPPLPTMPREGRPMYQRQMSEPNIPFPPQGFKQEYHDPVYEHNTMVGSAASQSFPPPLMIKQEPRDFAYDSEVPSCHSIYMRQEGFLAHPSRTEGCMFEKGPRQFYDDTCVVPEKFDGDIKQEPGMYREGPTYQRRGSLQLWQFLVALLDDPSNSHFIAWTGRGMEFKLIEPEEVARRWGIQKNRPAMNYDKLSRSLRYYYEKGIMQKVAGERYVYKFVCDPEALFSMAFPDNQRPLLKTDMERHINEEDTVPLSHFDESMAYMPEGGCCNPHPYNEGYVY
# Chain of ELF1 (P32519 whole entry): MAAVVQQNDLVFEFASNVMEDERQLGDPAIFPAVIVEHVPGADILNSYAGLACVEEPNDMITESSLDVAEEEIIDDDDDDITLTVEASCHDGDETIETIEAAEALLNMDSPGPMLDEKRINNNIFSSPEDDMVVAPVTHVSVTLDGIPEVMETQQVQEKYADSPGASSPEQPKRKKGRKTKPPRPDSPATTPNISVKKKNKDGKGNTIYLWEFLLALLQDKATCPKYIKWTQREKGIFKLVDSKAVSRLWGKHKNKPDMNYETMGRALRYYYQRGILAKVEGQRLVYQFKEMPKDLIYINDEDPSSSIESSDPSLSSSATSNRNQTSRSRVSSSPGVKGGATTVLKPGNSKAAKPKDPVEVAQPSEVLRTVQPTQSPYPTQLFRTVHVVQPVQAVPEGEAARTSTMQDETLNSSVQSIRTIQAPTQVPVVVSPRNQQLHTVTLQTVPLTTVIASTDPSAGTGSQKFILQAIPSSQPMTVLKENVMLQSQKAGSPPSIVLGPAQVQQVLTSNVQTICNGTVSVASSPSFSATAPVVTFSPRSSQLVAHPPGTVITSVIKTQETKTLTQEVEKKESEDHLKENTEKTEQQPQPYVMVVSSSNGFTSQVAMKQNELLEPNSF
# Chain of SPIB (Q01892 whole entry): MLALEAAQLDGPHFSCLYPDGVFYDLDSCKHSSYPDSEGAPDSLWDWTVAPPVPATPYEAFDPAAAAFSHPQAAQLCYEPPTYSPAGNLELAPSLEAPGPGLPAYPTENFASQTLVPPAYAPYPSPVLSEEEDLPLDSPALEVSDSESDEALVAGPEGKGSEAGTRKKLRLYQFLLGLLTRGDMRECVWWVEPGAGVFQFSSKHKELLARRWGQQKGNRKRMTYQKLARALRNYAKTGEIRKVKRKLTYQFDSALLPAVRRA
# Chain of ETV6 (P41212 whole entry): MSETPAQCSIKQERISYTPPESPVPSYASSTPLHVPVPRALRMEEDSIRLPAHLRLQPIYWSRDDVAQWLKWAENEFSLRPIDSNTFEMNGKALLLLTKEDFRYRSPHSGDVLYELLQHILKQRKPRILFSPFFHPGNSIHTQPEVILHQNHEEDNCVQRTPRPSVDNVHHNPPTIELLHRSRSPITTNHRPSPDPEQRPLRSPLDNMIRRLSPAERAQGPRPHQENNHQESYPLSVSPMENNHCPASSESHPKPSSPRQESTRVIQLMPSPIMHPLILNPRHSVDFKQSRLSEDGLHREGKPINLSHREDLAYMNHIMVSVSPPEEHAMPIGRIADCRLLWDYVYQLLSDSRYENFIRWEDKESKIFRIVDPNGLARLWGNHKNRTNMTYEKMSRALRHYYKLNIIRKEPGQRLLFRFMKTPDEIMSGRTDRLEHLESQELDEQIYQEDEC
# Chain of ELF4 (Q99607 whole entry): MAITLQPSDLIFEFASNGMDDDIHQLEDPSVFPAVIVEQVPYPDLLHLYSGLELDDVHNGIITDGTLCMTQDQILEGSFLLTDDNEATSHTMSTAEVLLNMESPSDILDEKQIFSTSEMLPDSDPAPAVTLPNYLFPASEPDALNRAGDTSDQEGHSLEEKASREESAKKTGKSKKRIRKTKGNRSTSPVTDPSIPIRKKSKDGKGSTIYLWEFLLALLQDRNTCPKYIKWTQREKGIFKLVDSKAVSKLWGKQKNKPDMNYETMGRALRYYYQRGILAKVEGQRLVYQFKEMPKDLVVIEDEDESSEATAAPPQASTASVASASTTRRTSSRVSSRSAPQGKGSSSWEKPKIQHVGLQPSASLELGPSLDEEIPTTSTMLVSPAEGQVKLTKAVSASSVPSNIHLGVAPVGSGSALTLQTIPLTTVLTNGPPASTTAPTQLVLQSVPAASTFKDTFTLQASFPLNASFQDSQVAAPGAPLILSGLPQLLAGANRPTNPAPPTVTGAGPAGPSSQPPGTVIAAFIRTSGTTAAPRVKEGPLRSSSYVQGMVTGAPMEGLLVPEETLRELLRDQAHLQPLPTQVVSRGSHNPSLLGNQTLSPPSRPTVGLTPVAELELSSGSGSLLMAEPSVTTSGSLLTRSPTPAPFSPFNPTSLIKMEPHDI
# Chain of ETV5 (P41161 whole entry): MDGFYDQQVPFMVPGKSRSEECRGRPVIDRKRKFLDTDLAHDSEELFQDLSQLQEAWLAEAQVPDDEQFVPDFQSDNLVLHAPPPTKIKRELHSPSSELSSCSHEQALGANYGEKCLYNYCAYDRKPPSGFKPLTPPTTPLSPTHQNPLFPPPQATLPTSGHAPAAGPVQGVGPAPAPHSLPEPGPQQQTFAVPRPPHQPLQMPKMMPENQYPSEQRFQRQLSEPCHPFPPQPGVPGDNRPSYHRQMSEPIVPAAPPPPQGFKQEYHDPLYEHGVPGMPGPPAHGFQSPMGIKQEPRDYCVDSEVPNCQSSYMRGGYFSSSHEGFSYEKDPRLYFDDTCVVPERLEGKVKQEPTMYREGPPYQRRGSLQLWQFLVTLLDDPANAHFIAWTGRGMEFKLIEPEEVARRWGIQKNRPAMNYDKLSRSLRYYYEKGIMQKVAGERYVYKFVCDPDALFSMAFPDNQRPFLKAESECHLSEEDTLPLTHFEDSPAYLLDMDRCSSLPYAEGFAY
sequence,measurement,setting,value
TGCGCC,binding signal,ELK1,"1.21 fold enrichment (6-mer frequency, TF over GST control)"
same,binding signal,GABPA,"1.19 fold enrichment (6-mer frequency, TF over GST control)"
same,binding signal,ERG,"1.2 fold enrichment (6-mer frequency, TF over GST control)"
same,binding signal,ELF1,"1.14 fold enrichment (6-mer frequency, TF over GST control)"
same,binding signal,EHF,"1.08 fold enrichment (6-mer frequency, TF over GST control)"
same,binding signal,SPIB,"1.27 fold enrichment (6-mer frequency, TF over GST control)"
same,binding signal,FEV,"1.16 fold enrichment (6-mer frequency, TF over GST control)"
same,binding signal,ETV5,"1.04 fold enrichment (6-mer frequency, TF over GST control)"
same,binding signal,ELF4,"1.19 fold enrichment (6-mer frequency, TF over GST control)"
same,binding signal,ETV2,"1.18 fold enrichment (6-mer frequency, TF over GST control)"
same,binding signal,ELF3,"1.03 fold enrichment (6-mer frequency, TF over GST control)"
same,binding signal,ETV1,"1.23 fold enrichment (6-mer frequency, TF over GST control)"
same,binding signal,ERF,"1.12 fold enrichment (6-mer frequency, TF over GST control)"
same,binding signal,ETV3L,"1.27 fold enrichment (6-mer frequency, TF over GST control)"
same,binding signal,ETS2,"1.14 fold enrichment (6-mer frequency, TF over GST control)"
same,binding signal,SPDEF,"1.07 fold enrichment (6-mer frequency, TF over GST control)"
same,binding signal,ETV7,"1.09 fold enrichment (6-mer frequency, TF over GST control)"
same,binding signal,ETV3,"1.15 fold enrichment (6-mer frequency, TF over GST control)"
same,binding signal,ETV6,"1.27 fold enrichment (6-mer frequency, TF over GST control)"
